Source: the supplement of paper PMC11006884
Targets with a hit are over-represented here; the source holds about 6,500 in all. About 2% of all pairs of compound and target were hits. Unmarked numbers belong to inactive results.

compound: COC(=O)C#Cc1ccccc1 [methyl 3-phenylpropiolate]; assay: log2 ratio of iodoacetamide-alkyne labeling of the cysteine site, DMSO over compound (competition); higher = stronger covalent engagement of the cysteine by the compound, active = 1 or more; conditions: 500 µM; treatment time 1 h; system: HEK293T cell lysate
Procedure, shortened: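 Electrophile (500 µM) or vehicle was added to HEK293T lysate (2 mg/mL) for 1 h at ambient temperature before iodoacetamide alkyne labelling (1 h) and click coupling to sCIP-TMT reagents. After pooling, overnight trypsin digestion at 37 °C, streptavidin enrichment and acid elution, peptides were measured by Orbitrap Eclipse LC-MS/MS with FAIMS and quantified in FragPipe. Each cysteine's log2 competition ratio compares mean control-channel with mean compound-channel reporter intensity, control over compound. Data came from duplicate channels across three replicates, excluding cysteines quantified in only one replicate.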

Sequence of UniProt Q8IWD4 (Q8IWD4 whole entry): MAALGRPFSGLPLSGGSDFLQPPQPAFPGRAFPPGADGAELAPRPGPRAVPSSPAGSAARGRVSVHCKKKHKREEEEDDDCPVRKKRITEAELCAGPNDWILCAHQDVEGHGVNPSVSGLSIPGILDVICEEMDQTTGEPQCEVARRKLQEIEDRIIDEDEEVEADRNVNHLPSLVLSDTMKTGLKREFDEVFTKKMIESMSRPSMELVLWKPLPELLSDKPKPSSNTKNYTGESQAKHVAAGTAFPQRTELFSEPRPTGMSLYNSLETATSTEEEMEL
Sequence of UniProt Q8IVM0 (Q8IVM0 whole entry, looked up): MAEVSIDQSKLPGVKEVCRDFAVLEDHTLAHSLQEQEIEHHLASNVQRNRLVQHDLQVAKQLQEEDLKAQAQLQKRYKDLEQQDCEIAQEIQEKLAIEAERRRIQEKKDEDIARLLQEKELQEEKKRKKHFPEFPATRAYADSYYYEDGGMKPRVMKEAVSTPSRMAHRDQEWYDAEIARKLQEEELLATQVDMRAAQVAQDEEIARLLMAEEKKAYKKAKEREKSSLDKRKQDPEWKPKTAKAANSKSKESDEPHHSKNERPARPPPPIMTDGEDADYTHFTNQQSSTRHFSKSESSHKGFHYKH
Sequence of UniProt Q66GS9 (Q66GS9 whole entry): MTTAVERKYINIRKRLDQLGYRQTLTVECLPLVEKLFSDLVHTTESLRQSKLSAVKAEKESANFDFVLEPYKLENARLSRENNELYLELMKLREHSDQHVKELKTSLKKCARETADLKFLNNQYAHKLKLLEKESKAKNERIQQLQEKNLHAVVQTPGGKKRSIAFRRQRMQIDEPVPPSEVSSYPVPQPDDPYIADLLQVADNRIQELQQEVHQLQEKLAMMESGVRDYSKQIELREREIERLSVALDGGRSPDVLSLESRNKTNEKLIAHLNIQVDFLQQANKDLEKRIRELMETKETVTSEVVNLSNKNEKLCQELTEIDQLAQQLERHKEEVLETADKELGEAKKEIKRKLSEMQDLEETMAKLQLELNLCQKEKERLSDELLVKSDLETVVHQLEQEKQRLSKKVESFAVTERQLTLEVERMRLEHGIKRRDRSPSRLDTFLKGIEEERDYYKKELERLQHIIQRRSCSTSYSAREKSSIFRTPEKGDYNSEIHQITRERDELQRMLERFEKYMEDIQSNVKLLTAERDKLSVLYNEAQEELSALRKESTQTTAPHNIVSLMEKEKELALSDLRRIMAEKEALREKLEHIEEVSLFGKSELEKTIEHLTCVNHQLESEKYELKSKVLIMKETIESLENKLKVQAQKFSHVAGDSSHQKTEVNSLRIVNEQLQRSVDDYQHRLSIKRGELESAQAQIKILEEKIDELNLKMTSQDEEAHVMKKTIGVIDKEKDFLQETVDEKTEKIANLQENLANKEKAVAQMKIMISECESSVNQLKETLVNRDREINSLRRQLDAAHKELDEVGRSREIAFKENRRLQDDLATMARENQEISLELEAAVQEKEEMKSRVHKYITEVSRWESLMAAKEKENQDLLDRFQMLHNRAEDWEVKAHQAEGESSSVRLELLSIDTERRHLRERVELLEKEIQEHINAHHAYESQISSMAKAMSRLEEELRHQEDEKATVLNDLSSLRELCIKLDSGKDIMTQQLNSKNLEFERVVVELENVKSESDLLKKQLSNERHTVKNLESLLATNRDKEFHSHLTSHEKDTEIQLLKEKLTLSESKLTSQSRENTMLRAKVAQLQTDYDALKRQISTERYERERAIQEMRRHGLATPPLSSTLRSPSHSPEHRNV
Sequence of UniProt Q92667 (Q92667 whole entry, looked up): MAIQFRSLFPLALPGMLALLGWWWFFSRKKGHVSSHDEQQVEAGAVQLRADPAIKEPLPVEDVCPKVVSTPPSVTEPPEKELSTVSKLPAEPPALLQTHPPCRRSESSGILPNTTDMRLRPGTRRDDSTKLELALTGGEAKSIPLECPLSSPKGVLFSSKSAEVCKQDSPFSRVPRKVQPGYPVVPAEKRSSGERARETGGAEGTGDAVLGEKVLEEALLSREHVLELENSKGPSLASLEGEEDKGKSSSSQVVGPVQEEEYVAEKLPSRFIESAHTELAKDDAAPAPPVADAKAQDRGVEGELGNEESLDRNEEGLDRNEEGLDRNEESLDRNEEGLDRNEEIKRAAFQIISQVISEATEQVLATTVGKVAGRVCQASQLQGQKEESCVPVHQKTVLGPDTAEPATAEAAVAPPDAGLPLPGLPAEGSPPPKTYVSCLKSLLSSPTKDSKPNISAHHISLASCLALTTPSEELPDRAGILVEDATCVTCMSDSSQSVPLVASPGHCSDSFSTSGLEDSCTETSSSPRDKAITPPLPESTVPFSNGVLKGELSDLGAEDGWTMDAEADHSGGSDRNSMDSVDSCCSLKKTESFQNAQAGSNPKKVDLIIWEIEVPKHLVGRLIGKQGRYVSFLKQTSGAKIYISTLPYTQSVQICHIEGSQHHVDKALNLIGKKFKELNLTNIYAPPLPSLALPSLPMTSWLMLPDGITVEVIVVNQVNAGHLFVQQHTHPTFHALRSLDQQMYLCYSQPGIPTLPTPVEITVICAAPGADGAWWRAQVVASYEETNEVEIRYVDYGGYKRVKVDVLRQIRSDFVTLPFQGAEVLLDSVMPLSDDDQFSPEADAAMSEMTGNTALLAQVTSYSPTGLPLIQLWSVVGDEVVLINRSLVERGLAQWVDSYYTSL
Sequence of UniProt Q96GX9 (Q96GX9 whole entry, looked up): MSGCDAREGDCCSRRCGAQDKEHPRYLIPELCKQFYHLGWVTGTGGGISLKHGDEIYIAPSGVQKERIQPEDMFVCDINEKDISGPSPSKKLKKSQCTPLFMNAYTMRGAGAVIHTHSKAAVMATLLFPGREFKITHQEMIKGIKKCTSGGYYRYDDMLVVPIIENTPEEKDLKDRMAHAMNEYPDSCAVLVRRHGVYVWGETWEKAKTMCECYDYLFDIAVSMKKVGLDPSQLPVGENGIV
Sequence of UniProt Q8WU79 (Q8WU79 whole entry): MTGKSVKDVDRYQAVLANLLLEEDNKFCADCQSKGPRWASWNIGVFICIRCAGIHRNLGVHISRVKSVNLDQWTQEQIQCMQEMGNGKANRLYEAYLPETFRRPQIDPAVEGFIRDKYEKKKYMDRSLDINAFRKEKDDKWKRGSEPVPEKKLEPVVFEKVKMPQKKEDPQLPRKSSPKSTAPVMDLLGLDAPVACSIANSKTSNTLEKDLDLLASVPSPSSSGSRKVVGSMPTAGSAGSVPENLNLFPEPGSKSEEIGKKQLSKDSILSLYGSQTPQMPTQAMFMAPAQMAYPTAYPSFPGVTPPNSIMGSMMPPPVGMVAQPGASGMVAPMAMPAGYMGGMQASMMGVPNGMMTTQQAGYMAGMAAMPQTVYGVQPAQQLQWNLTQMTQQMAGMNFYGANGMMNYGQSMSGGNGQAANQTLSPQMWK
Sequence of UniProt Q92620 (Q92620 whole entry, looked up): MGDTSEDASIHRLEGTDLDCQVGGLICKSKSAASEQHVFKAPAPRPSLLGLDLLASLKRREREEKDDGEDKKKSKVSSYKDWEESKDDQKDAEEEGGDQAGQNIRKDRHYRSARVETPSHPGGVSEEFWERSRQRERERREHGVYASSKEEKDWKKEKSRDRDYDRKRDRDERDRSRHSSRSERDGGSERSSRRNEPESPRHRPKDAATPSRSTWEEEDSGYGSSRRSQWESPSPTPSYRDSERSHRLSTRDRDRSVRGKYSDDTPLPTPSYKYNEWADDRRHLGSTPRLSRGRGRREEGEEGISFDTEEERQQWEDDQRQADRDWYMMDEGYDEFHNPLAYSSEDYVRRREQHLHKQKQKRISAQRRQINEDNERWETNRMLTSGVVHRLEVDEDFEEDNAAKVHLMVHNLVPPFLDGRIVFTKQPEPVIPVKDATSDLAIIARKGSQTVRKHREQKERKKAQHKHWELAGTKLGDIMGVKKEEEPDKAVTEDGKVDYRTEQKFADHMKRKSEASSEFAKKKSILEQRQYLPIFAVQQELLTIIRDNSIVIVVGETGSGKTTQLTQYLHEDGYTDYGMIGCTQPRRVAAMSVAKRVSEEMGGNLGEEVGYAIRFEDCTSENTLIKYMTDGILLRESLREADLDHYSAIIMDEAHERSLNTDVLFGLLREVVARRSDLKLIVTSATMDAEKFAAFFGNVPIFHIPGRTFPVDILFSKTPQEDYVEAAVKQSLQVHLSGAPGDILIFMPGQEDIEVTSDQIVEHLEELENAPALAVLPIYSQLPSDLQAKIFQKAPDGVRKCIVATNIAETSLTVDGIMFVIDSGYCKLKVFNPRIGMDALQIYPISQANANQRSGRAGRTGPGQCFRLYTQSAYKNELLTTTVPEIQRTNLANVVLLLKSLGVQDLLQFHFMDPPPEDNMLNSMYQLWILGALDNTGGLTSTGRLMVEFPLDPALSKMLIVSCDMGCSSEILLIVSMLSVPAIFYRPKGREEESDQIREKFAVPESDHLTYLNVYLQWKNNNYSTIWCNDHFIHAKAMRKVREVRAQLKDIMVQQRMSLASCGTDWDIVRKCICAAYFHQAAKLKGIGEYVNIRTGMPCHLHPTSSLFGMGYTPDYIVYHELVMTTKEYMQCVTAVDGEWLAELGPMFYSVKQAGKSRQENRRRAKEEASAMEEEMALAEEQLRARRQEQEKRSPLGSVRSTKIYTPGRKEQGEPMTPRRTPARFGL

Target	log2 ratio of iodoacetamide-alkyne labeling
USP9X C1061 (UniProt Q93008)	0.0678
VPS13B C2907 (UniProt Q7Z7G8)	0.889
CCDC117 C81 (UniProt Q8IWD4)	1.66 (active)
AKT1S1 C61 (UniProt Q96B36)	0.266
UniProt Q8WUQ7_C699	0.0859
UniProt Q92888_C892	0.0678
YOD1 C97 (UniProt Q5VVQ6)	0.146
APIP C97 (UniProt Q96GX9)	0.129
UniProt Q99590_C478	0.396
CEP135 C316 (UniProt Q66GS9)	0.0231
DHX38 C27 (UniProt Q92620)	1.36 (active)
MED12 C83 (UniProt Q93074)	0.457
ATPAF1 C321 (UniProt Q5TC12)	0.464
USP28 C142 (UniProt Q96RU2)	1.47 (active)
KIAA2013 C185 (UniProt Q8IYS2)	0.14
MMS19 C549 (UniProt Q96T76)	1.36 (active)
GPKOW C394 (UniProt Q92917)	-0.0148
DARS2 C371 (UniProt Q6PI48)	0.442
SMAP2 C196 (UniProt Q8WU79)	0.318
UBR4 C1450 (UniProt Q5T4S7)	0.138
CCDC50 C85 (UniProt Q8IVM0)	0.455
AKAP1 C389 (UniProt Q92667)	1.15 (active)
